Calls of active or inactive are those of the source.
Assays:
[1] = system: Plasmodium falciparum Sir2 (PF13_0152, Sir2A); experiment: Plasmodium falciparum Sir2A binding compounds – biochemical, small-molecule microarray, 635 nm fluorescence, primary screen (AID 1098); conditions: fluorescence 635 nm, higher = more signal;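 also: score merges spot fluorescence intensity with its signal-to-noise ratio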
[2] = probe aDKK1 binding to arrayed compounds – biochemical, biotinylated probe, 635/667 nm fluorescence, primary screen (AID 1099); conditions: small-molecule microarray, higher = more signal;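 also: score merges 667nm spot fluorescence with signal to noise across triplicate slides; reference of the scale not given here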
[3] = probe aCHRDL2 binding to arrayed compounds – biochemical, biotinylated probe, 635/667 nm fluorescence, primary screen (AID 1100); conditions: small-molecule microarray, higher = more signal
[4] = change in splice reporter luminescence, either direction, cell-based, HEK293, spliceosome inhibition project, primary screen (AID 1101); conditions: HEK293 splicing luciferase reporter, 24 h, higher = more signal, called active from +8 up or from −8 down;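 also: HEK293 cells carrying a splicing-competent luciferase reporter gene; test concentration not given here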
[5] = target: Fibroblast growth factor 10 (Homo sapiens) (UniProt O15520); experiment: compounds binding fibroblast growth factor 10 – biochemical, small-molecule microarray, 635 nm fluorescence, primary screen (AID 1102); conditions: FGF10 binding, fluorescence 635 nm, higher = more signal
Fibroblast growth factor 10 (Homo sapiens), sequence (O15520 whole entry, looked up): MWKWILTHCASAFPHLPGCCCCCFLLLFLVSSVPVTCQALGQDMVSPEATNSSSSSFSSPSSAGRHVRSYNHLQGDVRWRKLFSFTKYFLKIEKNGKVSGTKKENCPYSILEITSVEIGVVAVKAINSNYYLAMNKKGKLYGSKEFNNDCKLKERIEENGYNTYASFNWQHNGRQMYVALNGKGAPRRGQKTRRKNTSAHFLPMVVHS

[6] = system: glycogen synthase kinase-3 (GSK3A per assay name; protocol says GSK3B); experiment: compounds binding glycogen synthase kinase-3 – biochemical, small-molecule microarray, 635 nm fluorescence, GSK3A, primary screen (AID 1103); conditions: fluorescence 635 nm, higher = more signal; also: the record names both GSK3A and GSK3B
[7] = target: Epidermal growth factor receptor (Homo sapiens) (UniProt P00533); experiment: compounds binding epidermal growth factor receptor – biochemical, small-molecule microarray, 635 nm fluorescence, primary screen (AID 1104); conditions: EGFR binding, higher = more signal;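 also: score merges 667 nm emission intensity with spot signal to noise over triplicate slides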
Epidermal growth factor receptor (Homo sapiens), sequence (P00533 whole entry, looked up): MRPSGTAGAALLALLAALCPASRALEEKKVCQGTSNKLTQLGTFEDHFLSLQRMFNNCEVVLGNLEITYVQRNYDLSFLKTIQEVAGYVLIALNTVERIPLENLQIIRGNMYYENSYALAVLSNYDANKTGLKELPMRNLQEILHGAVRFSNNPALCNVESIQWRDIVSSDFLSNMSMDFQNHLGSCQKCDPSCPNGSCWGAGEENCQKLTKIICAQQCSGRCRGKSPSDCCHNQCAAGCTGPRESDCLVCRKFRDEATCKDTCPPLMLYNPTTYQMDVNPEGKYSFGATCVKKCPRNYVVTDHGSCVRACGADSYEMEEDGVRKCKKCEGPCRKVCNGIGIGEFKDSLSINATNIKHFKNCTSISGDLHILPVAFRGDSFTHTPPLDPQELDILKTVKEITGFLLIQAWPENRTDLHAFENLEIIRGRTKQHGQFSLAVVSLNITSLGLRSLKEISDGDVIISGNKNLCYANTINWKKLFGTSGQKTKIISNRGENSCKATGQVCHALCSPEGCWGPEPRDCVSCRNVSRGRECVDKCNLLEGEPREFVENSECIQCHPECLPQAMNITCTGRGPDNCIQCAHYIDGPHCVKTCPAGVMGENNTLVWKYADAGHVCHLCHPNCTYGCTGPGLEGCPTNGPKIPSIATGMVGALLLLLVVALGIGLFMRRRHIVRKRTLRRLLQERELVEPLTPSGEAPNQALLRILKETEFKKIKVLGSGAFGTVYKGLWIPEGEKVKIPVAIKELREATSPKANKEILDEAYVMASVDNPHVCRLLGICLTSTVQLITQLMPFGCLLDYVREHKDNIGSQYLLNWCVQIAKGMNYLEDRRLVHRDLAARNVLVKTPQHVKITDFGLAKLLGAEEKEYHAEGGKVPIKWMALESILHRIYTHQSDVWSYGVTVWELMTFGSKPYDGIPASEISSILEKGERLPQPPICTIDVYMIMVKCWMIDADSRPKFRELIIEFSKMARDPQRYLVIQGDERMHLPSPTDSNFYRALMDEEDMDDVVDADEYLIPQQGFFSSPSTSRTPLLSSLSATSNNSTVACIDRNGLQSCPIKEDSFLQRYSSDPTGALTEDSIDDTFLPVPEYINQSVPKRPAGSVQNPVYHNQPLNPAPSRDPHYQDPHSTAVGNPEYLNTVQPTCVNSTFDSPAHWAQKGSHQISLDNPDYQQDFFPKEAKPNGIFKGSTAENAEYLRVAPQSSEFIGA

[8] = target: Follistatin-related protein 3 (Homo sapiens) (UniProt O95633); experiment: compounds binding follistatin-related protein 3 – biochemical, small-molecule microarray, 635 nm fluorescence, primary screen (AID 1105); conditions: FSTL3 binding, higher = more signal;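 also: score merges emission near 667 nm and signal to noise per printed spot across three slides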
Follistatin-related protein 3 (Homo sapiens), sequence (O95633 whole entry, looked up): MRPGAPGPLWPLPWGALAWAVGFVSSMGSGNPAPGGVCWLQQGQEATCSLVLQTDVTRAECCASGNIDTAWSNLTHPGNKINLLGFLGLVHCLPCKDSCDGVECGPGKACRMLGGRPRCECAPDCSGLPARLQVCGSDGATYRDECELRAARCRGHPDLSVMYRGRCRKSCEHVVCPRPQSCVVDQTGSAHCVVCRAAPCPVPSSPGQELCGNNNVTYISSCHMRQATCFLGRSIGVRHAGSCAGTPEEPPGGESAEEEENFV

[9] = target: Dickkopf-related protein 1 (Homo sapiens) (UniProt O94907); experiment: small molecules binding DKK1 protein – biochemical, small-molecule microarray, 635 nm fluorescence scan, primary screen (AID 1106); conditions: higher = more signal;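 also: score merges emission near 667 nm with signal to noise over three replicate slides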
Dickkopf-related protein 1 (Homo sapiens), sequence (O94907 whole entry, looked up): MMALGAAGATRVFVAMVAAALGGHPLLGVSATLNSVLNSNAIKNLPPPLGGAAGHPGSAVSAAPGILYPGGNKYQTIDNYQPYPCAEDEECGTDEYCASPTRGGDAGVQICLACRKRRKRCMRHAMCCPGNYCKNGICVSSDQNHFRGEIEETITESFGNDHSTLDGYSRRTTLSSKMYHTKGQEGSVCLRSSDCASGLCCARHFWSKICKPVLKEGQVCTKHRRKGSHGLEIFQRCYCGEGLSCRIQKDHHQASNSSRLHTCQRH

[10] = system: Inhibin beta A chain (activin A); experiment: small molecules binding activin A – biochemical, small-molecule microarray, 635 nm fluorescence scan, primary screen (AID 1107); conditions: INHBA, higher = more signal;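 also: mouse activin A protein probed at 4.33 µg/mL on printed slides; score merges bound-protein fluorescence near 667 nm with spot signal-to-noise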

SMILES	composite z-score [1]	composite z-score [2]	composite z-score [3]	z-score [4]	composite z-score [5]	composite z-score [6]	composite z-score [7]	composite z-score [8]	composite z-score [9]	composite z-score [10]
C=C(C)C1CN([C@H](CO)c2ccccc2)C(=O)/C1=C\c1ccccc1 (stereo not given in full)	0.719	-0.316	-0.492	-0.921 (inactive)	0.716	0.22	0.0508	0.276	0.48	1.29
O=C(NCCN1CCOCC1)[C@@H]1c2ccccc2C(=O)N(CC23CC4CC(CC(C4)C2)C3)[C@H]1c1ccc(CO)cc1	1.13	0.253	0.789	0.507 (inactive)	1.33	1.32	0.634	1.21	0.0037	0.471
COC(=O)[C@@]1(Cc2ccccc2)[C@H]2c3cc(C(=O)N(C)C)n(Cc4nc5ccccc5[nH]4)c3C[C@H]2CN1C(=O)c1ccccc1	0.88	0.52	1.21	-2.1 (inactive)	0.742	0.64	0.226	0.841	-0.416	0.893
C=C(C(=O)CC[C@H](OC(=O)c1ccccc1-c1ccccc1C(=O)O)c1ccc(OCCO)cc1)C(C)C	1.26	0.157	0.0371	-0.47 (inactive)	1.04	0.114	-0.242	0.0428	0.339	0.548
Cc1ccc(S[C@]2(C(=O)NCCN3CCOCC3)CC(=O)N(C(C)C)[C@@H]2c2ccc(CO)cc2I)cc1	1.89	0.713	1.24	-1.48 (inactive)	-0.477	-0.465	-1.19	-0.55	-0.908	0.968
CCCCN1CC=CC23O[C@@H]4C=CCCOC(=O)C4[C@H]2C(=O)N(CCO)[C@@H]3C1=O (stereo not given in full)	-1.33	-0.364	0.297	0.244 (inactive)	0.107	-0.248	-1.19	-0.838	-0.587	0.0542
COC(=O)C(CC#Cc1ccc2c(c1)[C@]1(C(=O)N2)[C@H](C(=O)N2CCCCCCC2)[C@H]2C(=O)O[C@H](c3ccccc3)[C@H](c3ccccc3)N2[C@@H]1c1ccc(OCCO)cc1)C(=O)OC	2.26	2.85	1.58	0.741 (inactive)	1.63	1.5	1.94	1.71	2.55	1.73
CO[C@H]1O[C@H](CO)[C@@H](OC(=O)CCc2ccccc2)[C@@H]2OC(=O)[C@@H](Cc3ccc4ccccc4c3)C/C=C/C[C@H](Cc3ccc4ccccc4c3)C(=O)O[C@@H]12	1.08	-0.653	0.46	-0.779 (inactive)	-0.361	-0.346	-0.691	0.0223	-1.19	0.499
COC(=O)[C@@]1(Cc2ccc(OC)cc2)[C@@H]2[C@@H](CC(=O)[C@H]2CC(=O)C(=O)N(C)C)CN1C(=O)c1ccccc1	0.625	1.64	1.49	-1.53 (inactive)	1.27	1.18	0.638	1.17	-0.458	0.18
CC1(C)OB(/C=C\CC(OC(=O)c2ccncc2)c2ccccc2)OC1(C)C (stereo not given)	0.398	1.17	1.47	0.639 (inactive)	-0.951	-0.131	-1.31	-0.0031	-1.26	1.75
C=CCC(OC(C)=O)[C@@H]1[C@@H](N(Cc2ccc(-c3ccccc3)cc2)C(=O)Cc2ccc(OC)cc2)c2cc(OCCCO)ccc2N1C(=O)Cc1ccc(OC)cc1 (stereo not given in full)	-0.214	0.642	0.327	-0.581 (inactive)	0.0842	-0.0794	-0.0897	-0.147	-0.191	1.59
CC(C)[Si](C#Cc1ccccc1)(O[C@H](c1ccccc1)c1cn(Cc2ccccc2)nn1)C(C)C	1.56	0.191	-0.386	-1.97 (inactive)	0.785	1.06	0.726	1.49	1.86	-0.165
C[N+](C)(C)CCCC[C@@H]1NC(=O)[C@H]2C[C@@H](C(=O)NCCCCCN)[C@@H](c3ccc(O)cc3)N2C1=O	0.977	0.876	0.863	0.127 (inactive)	1.53	1.34	0.243	0.58	0.89	0.617
CCCC[C@@H](O)C1=C(C)Cn2c(=O)n(-c3ccccc3)c(=O)n2[C@H]1CO	-0.0833	-0.526	-0.487	-1 (inactive)	0.132	-0.349	0.0431	-0.265	0.0869	0.146
COc1cccc(C)c1NC(=O)O[C@H]1[C@H](OC(=O)Nc2ccccc2-c2ccccc2)[C@@H](OC(=O)Nc2ccccc2-c2ccccc2)[C@@H](OC)O[C@@H]1CO	1.3	0.629	0.573	0.152 (inactive)	1.4	1.1	0.316	1.43	0.244	0.601
O=C1O[C@H](c2ccccc2)[C@H](c2ccccc2)N2[C@H]1[C@@H](C(=O)O)[C@]1(C(=O)Nc3ccc(C#CC4(O)CCCCCC4)cc31)[C@H]2c1ccccc1OCCO	1.5	0.0035	-0.351	-0.767 (inactive)	1.02	1.29	0.24	0.69	0.195	0.745
O=C(c1ccccc1)N1Cc2ccccc2C[C@@]2(N=C(c3ccc(OCCCO)cc3)O[C@H]2c2ccccc2)C1=O	1.26	-0.114	-0.0152	-0.847 (inactive)	1.38	1.3	0.699	0.963	0.777	-0.395
COc1ccc([Si](C)(C)[C@H]2[C@H](CC(=O)N(CCO)Cc3ccccc3)O[C@@]3(C(=O)N(Cc4cccc(N5CCCCC5=O)c4)c4ccccc43)[C@@H]2C)cc1	0.535	-0.147	-0.13	-2.32 (inactive)	0.114	-0.0519	-0.0805	0.436	0.327	0.167
[N-]=[N+]=NCc1ccccc1[C@H]1OC(c2ccc(OCCCO)cc2)=N[C@@]1(CCS(=O)(=O)c1ccccc1)C(=O)NCCN1CCOCC1	1.51	0.667	1.12	-0.757 (inactive)	1.38	0.844	0.135	0.698	0.0689	0.914
C=CC[C@H](OC(=O)Nc1ccc(SC)cc1)c1ccc(O)c(F)c1	0.983	-0.172	0.277	-0.354 (inactive)	-0.918	-0.786	-0.392	-0.88	-1.17	0.536
CO[C@H]1O[C@H](CO)[C@@H](OC(=O)Nc2cccc(F)c2)[C@H](OC(=O)c2cc3ccccc3[nH]2)[C@H]1OC(=O)c1cc2ccccc2[nH]1	-0.233	-0.448	-0.154	-1.57 (inactive)	0.284	-0.199	-0.213	0.469	0.135	0.0912
CCCCN1CC=CC23O[C@@H]4/C=C\CCC(C)OC(=O)C4[C@H]2C(=O)N(CCO)[C@@H]3C1=O (stereo not given in full)	1.38	-0.218	0.64	0.267 (inactive)	-1.17	-0.415	-0.652	-0.0882	-0.231	1.19
C[C@]1(C(=O)NC2CC2)c2ccccc2C(=O)N(Cc2cc(F)cc(C(F)(F)F)c2)[C@H]1c1ccc(CO)cc1	0.938	-0.554	0.87	-0.224 (inactive)	-0.698	-1.08	-1.16	-0.801	-1.46	-0.672
C[N+](C)(C)CCCC[C@@H]1NC(=O)[C@H]2C[C@@H](C(=O)O)[C@@H](c3ccc(O)cc3)N2C1=O	0.327	-0.0349	0.149	-0.303 (inactive)	0.158	0.984	-0.102	0.0506	0.971	0.832
COC(=O)[C@@]1(Cc2ccc(F)cc2)[C@H]2c3cc(C(=O)N4CCCC4)n(CCc4c[nH]c5cc(F)ccc45)c3C[C@H]2CN1C(=O)c1ccccc1	1.05	0.593	0.852	-0.685 (inactive)	1.14	1.32	0.146	1.25	0.736	1.09
C=C(COC)C(=O)CC[C@@H](OC(=O)c1ccccc1-c1ccccc1C(=O)O)c1ccccc1OCCO	0.664	-0.0934	0.0182	-0.14 (inactive)	1.65	0.293	-0.0099	0.474	0.902	1.34
CCN1C(=O)C2CC(=O)C3C(CN(S(=O)(=O)c4ccc(C)cc4)C3c3ccc(C)cc3)C2C1=O (stereo not given)	0.959	0.972	0.882	-0.106 (inactive)	0.193	0.338	-0.483	-0.167	-0.295	1.15
CC1C2C(CCCO)=CC(C3C(=O)N(C)C(=O)C23)N1Cc1cccc(OC(F)(F)F)c1 (stereo not given)	1.47	0.784	0.44	-1.06 (inactive)	0.684	1.3	0.0422	0.231	-0.124	0.527
